{"source": "PubChem BioAssay (EPA / NIEHS)", "note": "Values joined by “and” are separate entries in the source; they are usually repeats but may differ in a detail not shown here. Equal entries are not always repeated. Active and inactive are the calls of the source. How the source made its calls: active means hit-call score of the fitted dose curve at least 0.9, where 1 is the maximum; inactive means score below 0.9."}
{"read-out": "Interleukin-8 (IL8), CXCL8 (gene 3576)", "test": "BSK_3C_IL8: BioMAP Diversity Plus: 3C Assay for Interleukin-8 (IL8) Biomarker Activity (AID 2283020)", "conditions": "primary human endothelial cells (HUVEC); actives raise or lower the signal", "procedure": "BSK_3C is a cell-based, multiplexed-readout assay that uses umbilical vein endothelium, a human vascular primary cell, with measurements taken at 24 hours after chemical dosing in a 96-well plate.BSK_3C_IL8 is an assay component measured in the BSK_3C assay. It measures IL-8 antibody related to regulation of gene expression using ELISA technology.Data from the assay component BSK_3C_IL8 was analyzed into 1 assay endpoint. This assay endpoint, BSK_3C_IL8, was analyzed with bidirectional fitting relative to DMSO as the negative control and baseline of activity. Using a type of binding reporter, gain or loss-of-signal activity can be used to understand changes in the signaling as they relate to the gene CXCL8. Furthermore, this assay endpoint can be referred to as a primary readout, because this assay has produced multiple assay endpoints where this one serves a signaling function. To generalize the intended target to other relatable targets, this assay endpoint is annotated to the cytokine intended target family, where the subfamily is interleukins.\nThe levels of cell surface (or secreted, indicated by the prefix \"s\") biomarker endpoints were measured by ELISA. Overt cytotoxicity to cells in confluent adherent cultures (all systems other than the BT system) was assessed by measuring total protein levels using sulforhodamine B (SRB) staining in parallel cultures at the time of biomarker measurements, indicated as SRB endpoints. For proliferation assays for adherent cell types, individual cell types are cultured at sub-confluence and relative cell numbers quantified by SRB staining at time points optimized for each system (48 h: 3C and CASM3C systems; 72 h: BT and HDF3CGF systems; 96 h: SAg system). SRB was performed by staining cells with 0.1% SRB after fixation with 10% TCA and reading wells at 560 nm.Viability and proliferation of PBMC (T cells) was quantified by Alamar Blue reduction for the SAg and BT systems. For PBMC viability (referred to as PBMC Cytotoxicity within the assay endpoint names), cells were plated (75,000/well in a 96-well plate) and then chemical samples added for 1 h before addition of activators, SEB and TSST-1 (20 ng/mL final concentration each). Cells were incubated for 90 h. Then, Alamar Blue (20 uL/well) (Invitrogen, Cat DAL1100) was added for 6 h, and the plates were read with a fluorescence microplate reader at 546/580 nm (excitation/emission). For PBMC proliferation, cells were plated and activated as above but incubated for only 16 h prior to addition of Alamar Blue. Plates were read after 6 h."}
{"smiles": "Cc1nn(-c2cc(NS(C)(=O)=O)c(Cl)cc2Cl)c(=O)n1C(F)F", "outcome": "inactive"}
{"smiles": "CCOP(=S)(OCC)Oc1cc(C)nc(C(C)C)n1", "outcome": "inactive"}
{"smiles": "CNC(=O)ON=C(C)SC", "outcome": "inactive"}
{"smiles": "S=C1NCCN1", "outcome": "inactive"}
{"smiles": "FC(F)C(F)(F)OCC(Cn1cncn1)c1ccc(Cl)cc1Cl", "note": "(stereo not given)", "outcome": "inactive"}
{"smiles": "CN(C)[C@@H]1C(=O)C(C(N)=O)=C(O)[C@@]2(O)C(=O)C3=C(O)c4c(O)cccc4[C@@](C)(O)[C@H]3[C@H](O)[C@@H]12", "outcome": "inactive"}
{"smiles": "CN(C)C(=O)Nc1cccc(C(F)(F)F)c1", "outcome": "inactive"}
{"smiles": "CCc1cccc(CC)c1N(COC)C(=O)CCl", "outcome": "inactive"}
{"smiles": "C#CC(C)(C)NC(=O)c1cc(Cl)cc(Cl)c1", "outcome": "inactive"}
{"smiles": "CC(=NC#N)N(C)Cc1ccc(Cl)nc1", "outcome": "inactive"}
{"smiles": "COP(=O)(OC)C(O)C(Cl)(Cl)Cl", "note": "(stereo not given)", "outcome": "inactive"}
{"smiles": "CCC(=NOC/C=C/Cl)C1=C(O)CC(C2CCOCC2)CC1=O", "note": "(stereo not given)", "outcome": "inactive"}
{"smiles": "CC1=NNC(=O)N(/N=C/c2cccnc2)C1", "outcome": "inactive"}
{"smiles": "CCc1cccc(C)c1N(C(=O)CCl)C(C)COC", "note": "(stereo not given)", "outcome": "inactive"}
{"smiles": "CCOP(=O)(OCC)Oc1cc(C)nc(C(C)C)n1", "outcome": "inactive"}
{"smiles": "CON=C(C(=O)OC)c1ccccc1CON=C(C)c1cccc(C(F)(F)F)c1", "AC50": "1.76 µM (active)"}
{"smiles": "CCOC(=O)COc1cc(-c2nn(C)c(OC(F)F)c2Cl)c(F)cc1Cl", "outcome": "inactive"}
{"smiles": "Cc1cc(C2CC2)nc(Nc2ccccc2)n1", "outcome": "inactive"}
{"smiles": "CCCSP(=O)(OCC)SCCC", "outcome": "inactive"}
{"smiles": "O=[N+]([O-])c1cc(C(F)(F)F)c(Cl)c([N+](=O)[O-])c1Nc1ncc(C(F)(F)F)cc1Cl", "AC50": "3.36 µM (active) and 4.25 µM (active)"}
{"smiles": "CCOP(=S)(OCC)SCCSCC", "outcome": "inactive"}
{"smiles": "CC[C@H](C)[C@H]1O[C@]2(C=C[C@@H]1C)C[C@@H]1C[C@@H](C/C=C(\\C)[C@@H](O[C@H]3C[C@H](OC)[C@@H](O[C@H]4C[C@H](OC)[C@@H](NC)[C@H](C)O4)[C@H](C)O3)[C@@H](C)/C=C/C=C3\\CO[C@@H]4[C@H](O)C(C)=C[C@@H](C(=O)O1)[C@]34O)O2", "AC50": "6.22 µM (active)"}
{"smiles": "COc1ccc(C(=CC(=O)N2CCOCC2)c2ccc(Cl)cc2)cc1OC", "outcome": "inactive"}
{"smiles": "N#CSCSC#N", "AC50": "11.7 µM (active)"}
{"smiles": "COP(=O)(NC(C)=O)SC", "note": "(stereo not given)", "outcome": "inactive"}
{"smiles": "CCC(CC)Nc1c([N+](=O)[O-])cc(C)c(C)c1[N+](=O)[O-]", "AC50": "23.8 µM (active)"}
{"smiles": "CCC(=O)Nc1ccc(Cl)c(Cl)c1", "outcome": "inactive"}
{"smiles": "CC(C)N(C(=O)SCC(Cl)=C(Cl)Cl)C(C)C", "AC50": "30.2 µM (active)"}
{"smiles": "CN1COCN(Cc2cnc(Cl)s2)C1=N[N+](=O)[O-]", "outcome": "inactive"}
{"smiles": "CSc1nc(NC(C)C)nc(NC(C)C)n1", "outcome": "inactive"}
{"smiles": "CCNc1nc(Cl)nc(NC(C)(C)C#N)n1", "outcome": "inactive"}
{"smiles": "CCOP(=S)(Oc1cnc(C(C)(C)C)nc1)OC(C)C", "note": "(stereo not given)", "AC50": "30.2 µM (active)"}
{"smiles": "CCCSP(=O)(OCC)Oc1ccc(Br)cc1Cl", "note": "(stereo not given)", "outcome": "inactive"}
{"smiles": "Nc1nc(N)nc(NC2CC2)n1", "outcome": "inactive"}
{"smiles": "CC(C)=CC1C(C(=O)OCN2C(=O)C3=C(CCCC3)C2=O)C1(C)C", "note": "(stereo not given)", "outcome": "inactive"}
{"smiles": "CCCOc1nn(C(=O)NS(=O)(=O)c2ccccc2C(=O)OC)c(=O)n1C", "outcome": "inactive"}
{"smiles": "CNC(=O)ON=C(SC)C(=O)N(C)C", "outcome": "inactive"}
{"smiles": "CCOP(=S)(OCC)OC(Cl)C(Cl)(Cl)Cl", "note": "(stereo not given)", "outcome": "inactive"}
{"smiles": "C[Si](Cn1cncn1)(c1ccc(F)cc1)c1ccc(F)cc1", "outcome": "inactive"}
{"smiles": "O=C(O)c1cc(Oc2ccc(C(F)(F)F)cc2Cl)ccc1[N+](=O)[O-]", "outcome": "inactive"}
